Source: PubChem BioAssay
The sample as a whole holds a higher share of hits than the screen did.
Pf Dd2 inh – qHTS Primary assay for Inhibitors of Plasmodium falciparum Dd2 growth in vitro | Potency, µM (top dose mostly 28.9 µM), without a hit: at the highest dose activity, negative = inhibition, most hits filed as inhibitors | 120,000 tested, 4.3% active | P. falciparum Dd2 growth, SYBR Green, 72 h; active means well fitted inhibition curve with a large enough effect;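 further: plate controls were DMSO vehicle for no effect and reference drug for full effect; nearly all actives have a fitted effect of over 65% in size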
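Readout: SYBR Green fluorescence, 485 nm excitation, 535 nm emission, after ~16 h lysis at 37C. Before that, Dd2-infected red cells (2.5% hematocrit) grew 72 h with compound, 29 uM top final concentration.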
* = called active by the depositor; i = inactive; ! = not confirmed by another sample; [ ] = another dose, or the depositor's remark. Potency means the concentration at half of the fitted maximal effect.

SMILES | Pf Dd2 inh
Cc1ccc(-n2c(C3CCN(C(=O)c4ccc(C(C)(C)C)cc4)CC3)n[nH]c2=O)cc1 | 4.5µM*
COC(=O)CN1C(=O)[C@@H]2C[C@@H](O)CN2C2(CN(Cc3ccccc3)C2)C1=O | -3%[44.1 µM]
O=C(NCc1nnc2cc(-c3nc(C4CC4)no3)ccn12)c1cccc(Cl)c1 | i
O=C(NCc1ccc(F)cc1)c1cc(C2CC2)nc2onc(C3CCCNC3)c12 (stereo not given) | 8.9µM*
CCOc1ccc(CCNC(=O)c2cn(-c3cccc(OC)c3)c(=O)c3ccccc23)cc1 | -23%
CCOc1ccccc1CN1CCN(C(=O)CC2CCOCC2)CC1 | -18%
Cc1cccc(NC(=O)C2(C)CCCCC(=O)N2)c1 (stereo not given) | 4%
NC(=O)C1CCN(c2cc(-c3noc([C@@H]4CCCN4Cc4ccccc4F)n3)ccn2)CC1 | i
C#CCNC(=O)c1nc(-c2cccnc2)c2ccccn12 | i
COc1ccccc1-c1nc(C(=O)NCc2cccnc2)n2ccncc12 | 10µM*!
CNC(=O)[C@@H]1CN(C(=O)c2ccc(C)c(C)c2)C[C@H]1CO | 15%
CCc1ccc(Nc2sc(C(=O)c3ccc(F)cc3)c(N)c2S(=O)(=O)c2ccccc2)cc1 | 8.9µM*
COC1CCC12CCN(C(=O)c1nccn1C)CC2 (stereo not given) | 3%
CCCNC(=O)N1CCC(c2nc(CCOCC3CCOCC3)no2)C1 (stereo not given) | 3%
Cc1ccc(C(=O)N2CC[C@H](N3CCOCC3)[C@H](CCCO)C2)cc1Cl | -10%
Cc1ncsc1CN1CCCCCNC(=O)[C@@H]2CCC[C@@H]21 | i
COc1ccc(CCNC(=O)Cn2cccc2-c2nc(-c3ccc(F)cc3)no2)cc1OC | i
COc1cc(NC(=O)Cn2c(-c3ccc(Cl)cc3)nc(C)cc2=O)cc(OC)c1OC | i
CC(C(=O)NCC1CC1)N1C(=O)COc2ccc(C(=O)COc3ccccc3Cl)cc21 (stereo not given) | i
CCCC(=O)N1Cc2ccccc2CC2(CCCCN2CC)C1 (stereo not given) | 10µM*
CCOc1cccc(CC(=O)N2CCc3c([nH]c4ccccc34)C2c2ccc(Cl)cc2)c1OCC (stereo not given) | 5µM*
Cc1noc(-c2cn(C3CCN(C(=O)c4ccc5c(c4)OCO5)CC3)nn2)n1 | -20%
COc1ccc(OCC(=O)Nc2cc(-c3cccc(Cl)c3)nn2-c2ccccc2)cc1 | i
COc1ccccc1-c1nc(C2CC(=O)N(c3ccc(F)c(Cl)c3)C2)no1 (stereo not given) | 120%
Cc1cccc(N2CCN(C(c3ccc(F)cc3)c3nnc(-c4ccccc4)o3)CC2)c1C (stereo not given) | 11µM*
SMILES | Pf Dd2 inh
COCc1cc(=O)n(CC(=O)Nc2ccc(C)cc2Cl)c(N2CCOCC2)n1 | i
COc1ccc(NC(=O)Cn2cc(C(=O)C3CCCCC3)c3ccccc32)cc1 | -29%
CC(=O)N1CCC(c2nn(-c3ccccc3)c(=O)[nH]2)CC1 | -24%[44.1 µM]
Cc1oc2c(c1C(=O)NCc1cccnc1)CN(Cc1ccc(F)cc1)CC2 | i
Cn1c(C(=O)N2CCCC2)cc2c1CCN(Cc1ccccc1)C2 | -6%
CCN(CC)C(=O)CCc1nc(C2CCCN2C(=O)c2ccccc2)no1 (stereo not given) | -15%
Cc1ccc(S(=O)(=O)Nc2ccc(C)n(CC(=O)N(C)C)c2=O)cc1 | i
CCc1cccc(C)c1NC(=O)CCS(=O)(=O)c1cc(Br)cc2c1N(C(=O)C1CC1)CC2 | -19%
OCC1CN(Cc2cc(Br)ccc2F)CC12CCNCC2 (stereo not given) | i
Cc1ccc(-c2nnc(C3CN(C(=O)c4cccc(C)c4)CC34CCOCC4)o2)cc1 (stereo not given) | i
O=C(Nc1cccc(C(F)(F)F)c1)O[C@@H]1CO[C@H]2[C@@H]1OC[C@@H]2NC(=S)Nc1ccc(Cl)cc1 | 31%
Cc1cn2nnc(C(=O)NC3CCCCCC3)c2c(=O)[nH]1 | -14%
Cc1ccc(CN2CCCCCCNC(=O)CC2c2ccccc2)s1 (stereo not given) | 8.9µM*
CCCCN(CCCC)CCNC(=O)c1cn(CC)c2ccc(S(=O)(=O)N3CCc4ccccc4C3)cc2c1=O | -25%
Fc1ccc(Nc2nc(-c3ccccc3)no2)cc1 | i
CC(=O)c1cc(C(=O)N2CCC(O)(c3ccc(C)cn3)CC2)c(=O)[nH]c1C | -15%
CN1[C@@H](CCC(=O)NCc2ccc(F)cc2)CNC(=O)[C@@H]2[C@H]1CCN2Cc1cccs1 | -1%
CC(C)NC[C@H]1O[C@@H](CO)[C@@H](O)[C@H]1N1CCN(c2ccccn2)CC1 | -8%
Cc1ncccc1C(=O)N1CCCN(Cc2ccncc2)C(c2ccccc2)CC(=O)NCC1 (stereo not given) | 11µM*
COc1cc(/C=C(\C#N)c2nc3ccccc3[nH]2)ccc1OCc1ccc(F)cc1 | 1µM*
CC1(C(=O)NCc2ccc3c(c2)OCO3)CCCCC(=O)N1 (stereo not given) | -16%
COc1ccc(C(=O)N2CCC3(C2)NC(=O)c2ccccc2O3)cc1 (stereo not given) | i
CCCN(CCC)C(=O)[C@H]1CCC[C@H]1NC(=O)c1ccc(OC)nc1 | -11%
COC(=O)C1=C(C)N=C2SC=C(CC(=O)NC3CC4CCC3C4)N2C1c1ccsc1 (stereo not given) | i
COc1ccc(NC(=O)CSc2cn(CCNC(=O)c3ccc(OC)cc3)c3ccccc23)cc1 | -12%
SMILES | Pf Dd2 inh
COc1ccccc1C(=O)N1CCC2(CC1)NC(=O)N(c1cccc(F)c1)N2 | i
COCCOC1CCOC2(CCN(C(=O)Nc3ccccc3F)CC2)C1 (stereo not given) | 13µM*
CCNC(=O)N[C@H]1[C@H](O)[C@@H](N2CCOCC2)[C@@H]2OC[C@H]1O2 | -3%[44.1 µM]
Cc1noc(-c2cccn3c(CNC(=O)c4cccc(Cl)c4)nnc23)n1 | i
Cc1cccc(CN2C(=O)c3ccccc3S(=O)(=O)c3ccc(C(=O)NCCC4=CCCCC4)cc32)c1 | -13%
COc1cccc(-c2nn(C)c3sc(C(=O)NCc4ccc(C)cc4)cc23)c1 | 10%
CCCOc1ccc(C(=O)Nc2sc3c(c2C(=O)OCC)CCCCC3)cc1 | i
Cc1ccc(CN2C(=O)C3(c4ccccc42)N(c2ccc(C)c(Cl)c2)C(=O)CS3(=O)=O)cc1 (stereo not given) | -8%
O=C(c1ccccc1Cl)N1CCN(c2cc(-c3ccccc3)[nH]n2)CC1 | i
COc1ccc(C(=O)NC2CCN(C(=O)N3CC4CC(C3)[C@H]3CCCC(=O)N3C4)CC2)c(OC)c1 (stereo not given in full) | -27%
COc1ccc(/C=C/C(=O)Nc2nc3n(n2)C(c2ccccc2)C=C(c2ccc(Cl)cc2)N3)cc1 (stereo not given) | 5µM*
COc1ncccc1-c1nccn2c(C3CN(Cc4c[nH]c5ccccc45)C3)ncc12 | 3.5µM*
CN(C)Cc1cn([C@H]2CO[C@H]3[C@@H]2OC[C@@H]3NC(=O)NC2CCCCC2)nn1 | 1%[44.1 µM]
O=C(CN1CCCc2nc(C3CC3)ncc2C1=O)NC1CC1 | 38%
CN(C(=O)c1ccc[nH]c1=O)C1CCc2nn(C)c(=O)n2CC1 (stereo not given) | i
NC[C@H]1O[C@@H](CO)[C@@H](O)[C@H]1N1CCN(c2ncccn2)CC1 | -2%[44.1 µM]
CN1CCC(NC[C@H]2O[C@H](Cc3cc(-c4ccc(F)cc4)on3)CC[C@@H]2O)CC1 | i
